Test results taken from PubChem BioAssay.
For some of these results: Entries with a potency or affinity are not part of this list. Activity calls are given as the source filed them. How the calls were made is not given here.

What was measured:
[1] = yeast 75Q aggregation reduction – 75Q-TubU reporter (AID 1593); details: Yeast 75Q polyglutamine aggregation reporter
[2] = restoration of touch response, mutant HTT neurons – whole organism, C. elegans mechanosensory neurons, N-terminal huntingtin (AID 1599); details: C. elegans polyQ-huntingtin mechanosensory neurons, stronger effect = higher value
[3] = blockers of cytochrome c efflux from mitochondria – biochemical, purified mitochondria (AID 1603); details: stronger effect = lower value;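 further: mouse liver mitochondria challenged with calcium chloride; signal normalized to the plate average as 100%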
[4] = polyglutamine aggregate formation blockers (AID 1604); details: polyglutamine-induced protein aggregation inhibition assay; stronger effect = higher value; tested at 2.5 µM
[5] = glutamate transport activators, MN-1 cells, MN-1 cell line (AID 1612); details: MN-1 motor neuron cells, stronger effect = higher value;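 further: tested at 1 µM final; 0% = mean of DMSO vehicle wells on each plate; positive means more glutamate uptake than control and negative means less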
[6] = GFP-Q80 aggregate reduction, neuronal-like cells, cell-based, NGF-treated PC12, GFPQ80 (AID 1614); details: PC12 NGF-treated GFP-polyQ80 inclusion reduction;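 further: lower means fewer inclusions and 0 means no inclusions at all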
[7] = 75Q-TubH aggregate inhibition, S. cerevisiae, yeast (AID 1616); details: S. cerevisiae 75Q-TubH polyglutamine aggregation suppression; stronger effect = higher value
[8] = test system: Aerobactin synthetase IucA (Klebsiella pneumoniae hvKP1); assay: IucA enzyme inhibition, primary screen, biochemical, Spectrum library (AID 1346200); details: malachite green pyrophosphate, A620, at 8 µM, stronger effect = lower value;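 further: 100% = wells without compound and 0% = wells lacking enzyme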
[9] = test system: Aerobactin synthetase IucA (Klebsiella pneumoniae, hypervirulent); assay: biochemical IucA inhibition screen of LOPAC library by absorbance (AID 1346212); details: IucA enzyme assay, absorbance (OD) readout; stronger effect = lower value;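 tested at 8 µM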;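 further: 100% = no compound wells and 0% = no enzyme wells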

**Q.** Which score [1] does the source give for `CO[C@H]1[C@H](O)[C@H](O[C@H]2CC[C@]3(C)C4CC[C@]5(C)C(C6=CC(=O)OC6)CC[C@]5(O)C4CC[C@@H]3C2)O[C@@H](C)[C@@H]1O` (stereo partly specified) here?
**A.** 1.23

**Q.** What about the rescue above control [2] of the same compound?
**A.** -1.89

**Q.** And the cytochrome c release ratio [3]?
**A.** 0.83

**Q.** And the inhibition of aggregation [4]?
**A.** 94.4%

**Q.** What about the glutamate uptake change [5] of the same compound?
**A.** -17.6%

**Q.** And the inclusion score [6]?
**A.** 2

**Q.** And the aggregation suppression score [7]?
**A.** 1.46

**Q.** What about the activity remaining [8] of the same compound?
**A.** 93.6% (inactive)

**Q.** Which remaining activity [9] does the source give for `NC1(C(=O)O)CCCCC1` here?
**A.** 125% (inactive)

**Q.** For `CC(C)C[C@H](NC(=O)[C@H](O)[C@H](N)Cc1ccccc1)C(=O)O`, which remaining activity [9] is on record?
**A.** 120% (inactive)

**Q.** Which remaining activity [9] does the source give for `COc1cc2c(CCNC(C)=O)c[nH]c2cc1Cl` here?
**A.** 115% (inactive)

**Q.** With `C[C@H](O)C(=O)C1=Nc2c(nc(N)[nH]c2=O)NC1` as the compound, how does the remaining activity [9] read?
**A.** 109% (inactive)

**Q.** With `O=C(O)C1CCCN(CCC=C(c2ccccc2)c2ccccc2)C1` (stereo unspecified) as the compound, how does the remaining activity [9] read?
**A.** 86.8% (inactive)

**Q.** With `Nc1ccn([C@H]2CC[C@@H](CO)O2)c(=O)n1` as the compound, how does the remaining activity [9] read?
**A.** 121% (inactive)

**Q.** Which remaining activity [9] does the source give for `C[C@H]1C[C@H]2[C@@H]3CCC4=CC(=O)C=C[C@]4(C)[C@@]3(Cl)[C@@H](O)C[C@]2(C)[C@@]1(O)C(=O)CO` here?
**A.** 107% (inactive)

**Q.** With `N[C@H](CO)C(=O)O` as the compound, how does the remaining activity [9] read?
**A.** 106% (inactive)

**Q.** With `CC(=O)O[C@H]1C(=O)[C@@]2(C)[C@H]([C@H](OC(=O)c3ccccc3)[C@]3(O)C[C@H](OC(=O)[C@H](O)[C@@H](NC(=O)c4ccccc4)c4ccccc4)C(C)=C1C3(C)C)[C@]1(OC(C)=O)CO[C@@H]1C[C@@H]2O` as the compound, how does the remaining activity [9] read?
**A.** 94.8% (inactive)

**Q.** Which remaining activity [9] does the source give for `O=C1NC(=O)C(c2ccccc2[N+](=O)[O-])=C1Nc1ccc(O)c(Cl)c1` here?
**A.** 95% (inactive)

**Q.** With `C=C[C@H]1CN2CC[C@H]1C[C@H]2[C@H](O)c1ccnc2ccc(OC)cc12` as the compound, how does the remaining activity [9] read?
**A.** 110% (inactive)

**Q.** Which remaining activity [9] does the source give for `COc1ccc(C(=O)NCc2cccnc2)cc1C(=O)NCc1cccnc1` here?
**A.** 103% (inactive)

**Q.** With `O=c1cc(N2CCOCC2)oc2c(-c3ccccc3)cccc12` as the compound, how does the remaining activity [9] read?
**A.** 110% (inactive)

**Q.** With `CC(C)c1ccc2c(c1)c(SC(C)(C)C)c(CC(C)(C)C(=O)O)n2Cc1ccc(Cl)cc1` as the compound, how does the remaining activity [9] read?
**A.** 113% (inactive)

**Q.** With `COc1cc(-c2ccc(=O)[nH]n2)ccc1OC(F)F` as the compound, how does the remaining activity [9] read?
**A.** 119% (inactive)

**Q.** Which remaining activity [9] does the source give for `CC(C)(C)c1ccc(/C=C/C(=O)Nc2ccc3c(c2)OCCO3)cc1` here?
**A.** 107% (inactive)

**Q.** With `Brc1c(NC2=NCCN2)ccc2nccnc12` as the compound, how does the remaining activity [9] read?
**A.** 105% (inactive)

**Q.** For `O=S(=O)(c1cccc2cnccc12)N1CCNCC1`, which remaining activity [9] is on record?
**A.** 121% (inactive)

**Q.** With `CN1CC(O)C(O)C(O)C1CO` (stereo unspecified) as the compound, how does the remaining activity [9] read?
**A.** 105% (inactive)

**Q.** Which remaining activity [9] does the source give for `CCN1CCC[C@H]1CNC(=O)c1cc(S(N)(=O)=O)ccc1OC` here?
**A.** 122% (inactive)

**Q.** Which remaining activity [9] does the source give for `OC(CN1CCN(c2cccc(Cl)c2)CC1)C(c1ccccc1)c1ccccc1` (stereo unspecified) here?
**A.** 114% (inactive)

**Q.** For `Cc1cc(C)c(/C=C2\C(=O)Nc3ccccc32)[nH]1`, which remaining activity [9] is on record?
**A.** 118% (inactive)

**Q.** Which remaining activity [9] does the source give for `Oc1cc2c(cc1O)CN(C(=S)NCCc1ccc(Cl)cc1)CCC2` here?
**A.** 97.8% (inactive)

**Q.** With `Cn1cc(C2=C(c3ccc(Cl)cc3Cl)C(=O)NC2=O)c2ccccc21` as the compound, how does the remaining activity [9] read?
**A.** 116% (inactive)

**Q.** With `C[C@@](Cc1ccc(O)c(O)c1)(NN)C(=O)O` as the compound, how does the remaining activity [9] read?
**A.** 81.8% (inactive)

**Q.** For `COc1ccc(NC=O)c(C(=O)CCNC(C)=O)c1`, which remaining activity [9] is on record?
**A.** 95% (inactive)

**Q.** Which remaining activity [9] does the source give for `COc1ccc(Cl)cc1NC(=O)Nc1cc(C)nc2ccccc12` here?
**A.** 95% (inactive)

**Q.** With `CC[C@]1(O)C[C@H]2CN(CCc3c([nH]c4ccccc34)[C@@](C(=O)OC)(c3cc4c(cc3OC)N(C=O)[C@H]3[C@@](O)(C(=O)OC)[C@H](OC(C)=O)[C@]5(CC)C=CCN6CC[C@]43[C@@H]65)C2)C1` as the compound, how does the remaining activity [9] read?
**A.** 109% (inactive)

**Q.** For `Brc1c(Br)c(Br)c2n[nH]nc2c1Br`, which remaining activity [9] is on record?
**A.** 120% (inactive)

**Q.** Which remaining activity [9] does the source give for `Cc1ccc(=O)n(-c2ccccc2)c1` here?
**A.** 120% (inactive)

**Q.** Which remaining activity [9] does the source give for `Nc1nc(N)c2nc(CNc3ccc(C(=O)N[C@@H](CCC(=O)O)C(=O)O)cc3)cnc2n1` here?
**A.** 112% (inactive)

**Q.** With `O=C(O)C1=CCNCC1` as the compound, how does the remaining activity [9] read?
**A.** 95.2% (inactive)

**Q.** For `C[C@@H](CN1CCC(Cc2ccccc2)CC1)[C@@H](O)c1ccc(O)cc1`, which remaining activity [9] is on record?
**A.** 92.9% (inactive)

**Q.** For `NC(=S)NCCCC(N)C(=O)O` (stereo unspecified), which remaining activity [9] is on record?
**A.** 102% (inactive)

**Q.** With `CNCCC(Oc1ccccc1C)c1ccccc1` (stereo unspecified) as the compound, how does the remaining activity [9] read?
**A.** 102% (inactive)

**Q.** With `Clc1ccc(Cn2c(CN3CCCC3)nc3ccccc32)cc1` as the compound, how does the remaining activity [9] read?
**A.** 115% (inactive)

**Q.** With `COc1cccc(C(=O)NCCN2CCN(c3ccc(Cl)cc3)CC2)c1` as the compound, how does the remaining activity [9] read?
**A.** 124% (inactive)

**Q.** For `CNC(=O)[C@H]1O[C@@H](n2cnc3c(NCc4ccc(N)cc4)ncnc32)[C@H](O)[C@@H]1O`, which remaining activity [9] is on record?
**A.** 119% (inactive)
